Data reported in PubChem BioAssay (NCATS).
Inconclusive results are not listed. Where a call stands in place of a potency, no number is given. Active and inactive are the calls of the source. Calls come from the whole dose curve; as a rule, active = well fitted cell-killing curve with a large enough effect; inconclusive = small, poorly fitted or top-dose-only effect; inactive = no such curve, though single readings can be large or run the other way.

assay: qHTS of pediatric cancer cell lines to identify multiple opportunities for drug repurposing: Primary screen for A673 cells (AID 1347092); details: A673 Ewing sarcoma viability, CellTiter-Glo ATP luminescence, 48 h; series mostly up to 46 µM; note: nearly all actives have a fitted effect of over 45% in size
Source text: Drug repurposing or repositioning has been offered as a strategy for drug development in oncology programs. This approach has special potential for childhood cancers and other rare or orphan diseases, where the expected return on new drug development has been a disincentive to pharmaceuticals. […] In this project we exploit the poly-pharmacology of drugs to discover new indications via phenotypic screening of a panel of 19 well-characterized cell lines derived from solid tumors seen in children and adolescents. The goal is to identify approved drugs with previously unrecognized anticancer properties that has the potential to reveal new mechanisms and biological processes involved in carcinogenesis or drug resistance. We employed a titration-based paradigm (quantitative high-throughput screening or qHTS), where all compounds were tested at multiple concentrations for their effect on cell viability. Concentration-response curves (CRCs) were derived directly from the primary screen, and both potency and efficacy values were used to identify compounds with robust bioactivity profiles. We screened the NIH Chemical Genomics Center (NCGC) Pharmaceutical Collection (NPC) and Mechanism Interrogation Plate (MIPE) small molecule collections of approved and investigational compounds against these cell lines; and measured metabolically active cells after 48 hours of compound treatment as a proxy for cell viability. […] Assay Submitter: Nathalia J. Martinez, National Center for Advancing Translational Sciences, National Institutes of Health, Rockville, MD, USA; email: natalia.martinez@nih.gov. Shen, M et al. Quantitative high-throughput phenotypic screening of pediatric cancer cell lines identifies multiple opportunities for drug repurposing. Oncotarget 2017 Dec 19;9(4):4758-4772. PMID 29435139.
The cells were obtained from University of North Carolina (UNC), Pediatric Preclinical Testing Program (PPT), and Coriell Institute (CI). qHTS cell viability assay: Cells were assayed in growth media at a density of 500-1,000 cells/well. Five microliters of cells were dispensed into 1,536-well, white, solid-bottom, TC-treated plates (Greiner Bio One) using a multidrop dispenser and incubated at 37 degrees C, 5% CO2, under a humidified atmosphere for 5 hours. Twenty-three nanoliters of compounds and controls (neutral control DMSO or positive control bortezomib at final concentration of 2.3 uM) were subsequently transferred by Kalypsys pintool. For primary screens, the MIPE collection was tested at 11-point dilutions (final concentrations range from 0.78 nM to 46 µM) and the NPC collection at 8-point dilutions (final concentrations range from 0.59 nM to 46 µM). Compounds tested in follow-up screens were assayed at 11-point dilutions. Cells were incubated for 48 hours, followed by addition of 3 uL of CellTiter-Glo (Promega). After a 15min incubation at room temperature, samples were analyzed for luminescence intensity using a ViewLux High-throughput CCD imager equipped with clear filters.
Potency is the fitted concentration of half-maximal effect.

| SMILES | Potency |
| --- | --- |
| CCCCC1=NC2(CCCC2)C(=O)N1Cc1ccc(-c2ccccc2-c2nn[nH]n2)cc1 | inactive |
| NCCc1ccn[nH]1 | inactive |
| O=c1[nH]c(=O)n([C@H]2C[C@H](O)[C@@H](CO)O2)cc1C(F)(F)F | 1.68 µM (active) |
| COc1cc2c(cc1OC)[C@@H]1CC(=O)[C@@H](CC(C)C)CN1CC2 | inactive |
| COc1ccc(CN2CCN(C(c3ccc(F)cc3)c3ccc(F)cc3)CC2)c(OC)c1OC | 21.1 µM (active) |
| CC(Cc1cccc(C(F)(F)F)c1)NCCOC(=O)c1ccccc1 (stereo not given) | inactive |
| CC(=O)Oc1ccc(C(=C2CCCCC2)c2ccc(OC(C)=O)cc2)cc1 | inactive |
| COc1cc(/C=C/C(=O)O[C@H]2CC[C@]34C[C@]35CC[C@]3(C)[C@@H]([C@H](C)CCC=C(C)C)CC[C@@]3(C)[C@@H]5CC[C@H]4C2(C)C)ccc1O | inactive |
| CC[C@@H](CO)NCCN[C@@H](CC)CO | inactive |
| N[C@@H](CCC(=O)N[C@@H](CS)C(=O)NCC(=O)O)C(=O)O | inactive |
| Cc1nc2n(c(=O)c1CCN1CCC(c3noc4cc(F)ccc34)CC1)CCC[C@H]2O | inactive |
| C[C@]12C=CC(=O)C=C1[C@@H](F)C[C@@H]1[C@@H]2[C@@H](O)C[C@@]2(C)[C@H]1CC[C@]2(O)C(=O)CO | inactive |
| CO/N=C1\CN(c2nc3c(cc2F)c(=O)c(C(=O)O)cn3C2CC2)CC1CN (stereo not given) | inactive |
| CCOc1ccc2nc3cc(N)ccc3c(N)c2c1 | 26.6 µM (active) |
| CC(=O)OCC(=O)[C@@]12N=C(C)O[C@@H]1C[C@H]1[C@@H]3CCC4=CC(=O)C=C[C@]4(C)[C@H]3[C@@H](O)C[C@@]12C | inactive |
| C=CCc1ccc(O)c(OC)c1 | inactive |
| CCCCCCC[N+](CC)(CC)CCCCc1ccc(Cl)cc1 | 3.35 µM (active) |
| CC(C)(Oc1ccc(Cl)cc1)C(=O)O | inactive |
| CC1(C)O[C@@H]2C[C@H]3[C@@H]4C[C@H](F)C5=CC(=O)C=C[C@]5(C)[C@H]4[C@@H](O)C[C@]3(C)[C@]2(C(=O)CO)O1 | inactive |
| NC(=O)CC[C@@H]1NC(=O)[C@H](Cc2ccccc2)NC(=O)[C@H](Cc2ccc(O)cc2)NC(=O)CCSSC[C@@H](C(=O)N2CCC[C@H]2C(=O)N[C@@H](CCCN=C(N)N)C(=O)NCC(N)=O)NC(=O)[C@H](CC(N)=O)NC1=O | inactive |

| SMILES | Potency |
| --- | --- |
| CN1CCC[C@@H]1c1cccnc1 | inactive |
| O=C(COc1ccc(Cl)cc1)N1CCN(Cc2ccc3c(c2)OCO3)CC1 | inactive |
| Cc1c(C(C)C)c(=O)n(-c2ccccc2)n1C | inactive |
| CCCOC(C(=O)OC1CCN(C)CC1)(c1ccccc1)c1ccccc1 | inactive |
| CC(C)(C)CC(C)(C)c1ccc(OCCOCC[N+](C)(C)Cc2ccccc2)cc1 | 10.6 µM (active) |
| CN1[C@@H]2CC[C@H]1CC(OC(=O)c1c[nH]c3ccccc13)C2 (stereo not given in full) | inactive |
| CCCC(=O)Nc1ccc(OCC(O)CNC(C)C)c(C(C)=O)c1 (stereo not given) | inactive |
| C[C@]12CCC(=O)C=C1[C@@H]1C[C@@H]1[C@H]1[C@@H]3[C@@H]4C[C@@H]4[C@@]4(CCC(=O)O4)[C@@]3(C)CC[C@@H]12 | inactive |
| Cc1c(F)c(N2CCNC(C)C2)cc2c1c(=O)c(C(=O)O)cn2C1CC1 (stereo not given) | inactive |
| COC(=O)C1=C(C)NC(C)=C(C(=O)O[C@@H]2CCCN(Cc3ccccc3)C2)[C@@H]1c1cccc([N+](=O)[O-])c1 | inactive |
| CN1CCN(C(c2ccccc2)c2ccccc2)CC1 | inactive |
| OC[C@H]1O[C@H](O[C@]2(CCl)O[C@H](CCl)[C@@H](O)[C@@H]2O)[C@H](O)[C@@H](O)[C@H]1Cl | inactive |
| Cc1cccc(C)c1NC(=O)CN1CCN(CCCC(c2ccc(F)cc2)c2ccc(F)cc2)CC1 | inactive |
| COC(=O)[C@@H]1CC2=CC(=O)CC[C@]2(C)[C@@]23O[C@@H]2C[C@@]2(C)[C@@H](CC[C@@]24CCC(=O)O4)[C@H]13 | inactive |
| CCCCc1nc(Cl)c(CO)n1Cc1ccc(-c2ccccc2-c2nn[nH]n2)cc1 | inactive |
| CC(=O)OCC(=O)[C@@]1(OC(C)=O)[C@@H](C)C[C@H]2[C@@H]3C[C@H](F)C4=CC(=O)C=C[C@]4(C)[C@@]3(F)[C@@H](O)C[C@@]21C | inactive |
| O=C1OC2(c3ccc(O)cc3Oc3cc(O)ccc32)c2ccccc21 | inactive |
| Cc1ccccc1C(=O)Nc1ccc(C(=O)N2CCCC(N(C)C)c3ccccc32)cc1 (stereo not given) | 8.41 µM (active) |
| Cc1ccnc(NS(=O)(=O)c2ccc(N)cc2)n1 | inactive |
| COc1cc(-c2ccc(=O)[nH]n2)ccc1OC(F)F | inactive |
